Laboratory results reported in PubChem BioAssay (NCI).
This is part of a sample that, as a whole, favours compounds with a hit. Of some 83,000 tested, about 20% had one in any assay.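 Compound tested at a single concentration for 48 hours in 96-well plates; a percent growth value below 10 was scored as active.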 Calls of active or inactive are those of the source.

The compounds below were run on SF-268 CNS (assay: NCI-60 one-dose screen, 48 h (100 = growth as untreated, 0 = no growth, -100 = all killed)). Conditions: 10 µM.
`COc1cc2c3c(n([C@@H]4CCOC4)c(=O)c2cc1OC)-c1cc2c(cc1C3=O)OCO2` was tested, and the growth was 35% (inactive).
For `CCOC(=O)c1sc2ncnc(Nc3ccc4c(cnn4C(=O)Nc4ccc(C)c(Cl)c4)c3)c2c1C`, the growth was 103% (inactive).
For `CN1C(C(=O)Nc2ccccn2)=C(O)c2sc(Cl)cc2S1(=O)=O`, the growth was 100% (inactive).
`CCCN1CN2C(=O)N3CN(CCC)CN4C(=S)N(C1)C2C34` (centres undefined) was tested, and the growth was 97.3% (inactive).
With `COc1ccc(-c2cc(-c3cc(OC)ccc3OC)nc(N)c2C#N)cc1` the growth was 40.1% (inactive).
In the case of `c1cncc(-c2csc(-c3c[nH]c4ccccc34)n2)c1`, the growth is reported as 92.5% (inactive).
With `c1cnc2[nH]cc(-c3nc(-c4ccsc4)cs3)c2c1` the growth was 79.9% (inactive).
In the case of `COc1ccc(-c2nn(-c3cccc(Cl)c3)cc2C=C(C#N)C#N)cc1`, the growth is reported as 13.3% (inactive).
In the case of `CCOC(=O)c1sc2ncnc(Nc3ccc4c(cnn4C(=O)Nc4ccccc4)c3)c2c1C`, the growth is reported as 66.2% (inactive).
`CCCCCC(=O)O[C@]1(C(C)=O)CCC2C3CCC4=CC(=O)CC[C@]4(C)C3CC[C@@]21C` (some centres undefined) was tested, and the growth was 43.6% (inactive).
With `CCn1cc(CNc2ccc(C(=O)Nc3ccc4ccccc4c3)cc2)c(C)n1` the growth was 76.4% (inactive).
`O=c1[nH]c(=O)n(C2C[C@H](O)[C@@H](CO)O2)cc1C(F)(F)F` (some centres undefined) was tested, and the growth was 114% (inactive).

What follows are compounds tested on SF-295 CNS in the same assay as above. Conditions: 10 µM.
`Cc1c2c[n+](C(C)C)ccc2c(C)c2c1[nH]c1ccccc12` was tested, and the growth was 2.91% (active).
With `Cc1ccc(-n2c(C)nn3c(=O)c4c5c(sc4nc23)CN(C)CC5)cc1` the growth was 98.1% (inactive).
`CCCCCCCCCCCCCCCCCC[n+]1ccc2c(C)c3c(c(C)c2c1)c1cc(O)ccc1n3CC` was tested, and the growth was -1.22% (active).
In the case of `Cc1c2cnccc2c(C)c2c1c1cc(O)ccc1n2C(C)C`, the growth is reported as 34.5% (inactive).
`COc1ccc(C(=O)CSc2nc(-c3cc(OC)ccc3OC)cc(-c3ccc(OC)cc3)c2C#N)cc1` was tested, and the growth was 100% (inactive).
With `CCn1c2ccc(O)cc2c2c(C)c3c[n+](C)ccc3c(C)c21` the growth was 13.6% (inactive).
For `Cc1ccccc1N1C(=O)c2cc(S(N)(=O)=O)c(Cl)cc2NC1C` (centres undefined), the growth was 103% (inactive).
`N#Cc1c(-c2ccc(Cl)cc2)cc(-c2cc(O)ccc2O)nc1N` was tested, and the growth was 75.6% (inactive).
For `CN1CCc2c(sc3nc4n(-c5ccc(Cl)cc5)c(=O)[nH]n4c(=O)c23)C1`, the growth was 104% (inactive).
With `Cn1c2ccccc2c2c3[nH][nH]c(=O)c3c3c4ccccc4[nH]c3c21` the growth was 81.3% (inactive).
For `O=C1c2c(c3c4ccccc4n(CCCCCCN4CCOCC4)c3c3[nH]c4ccccc4c23)C(=O)N1O`, the growth was 108% (inactive).
With `Nc1ccccc1NC(=O)c1ccc(CCCC(=O)Nc2ccc(C3CC3N)cc2)cc1` (centres undefined) the growth was 22.1% (inactive).
In the case of `Nc1nc(-c2cccnc2)nc2c1sc(=S)n2-c1ccccc1`, the growth is reported as 111% (inactive).
For `COc1cc2c3c(n([C@H]4CCOC4)c(=O)c2cc1OC)-c1cc2c(cc1C3=O)OCO2`, the growth was -5.69% (active).
With `C=C/C(C)=C/C[C@]1(C)[C@H](C)[C@@H](OC(=O)CCC)[C@H](O)[C@@]23C(=C[C@H](OC)C[C@@H]12)[C@@H](OC(=O)CCC)O[C@H]3OC(C)=O` the growth was -59.6% (active).
In the case of `Fc1ccc2[nH]cc(-c3nc(-c4ccsc4)cs3)c2c1`, the growth is reported as 89.8% (inactive).
`CN1CCc2c(sc3nc4n(-c5ccc(Cl)cc5)cnn4c(=O)c23)C1` was tested, and the growth was 102% (inactive).
In the case of `O=C(CCCNC(=O)c1nc(-c2ccccc2)n(-c2ccccc2)n1)NO`, the growth is reported as 105% (inactive).
In the case of `Nc1ccc(-c2cccs2)cc1NC(=O)c1ccc(CCCC(=O)Nc2ccc(C3CC3N)cc2)cc1` (centres undefined), the growth is reported as 84% (inactive).
In the case of `CCOC(=O)c1sc2ncnc(Nc3ccc(NC(=O)Nc4ccc(Cl)cc4)cc3)c2c1C`, the growth is reported as 33.1% (inactive).
`CCNc1nc(C(F)(F)F)nc2c1sc(=S)n2-c1ccccc1` was tested, and the growth was 94% (inactive).
With `COc1ccc([C@H]2[C@H](C(=O)Nc3cccnc3)c3ccccc3C(=O)N2c2ccccc2)cc1` the growth was 70.7% (inactive).
`O=C(CCCCNC(=O)c1nc(-c2ccccc2)n(-c2ccccc2)n1)NO` was tested, and the growth was 93.6% (inactive).
For `COc1cc(CNC(=O)C2CSC3(C)c4ccccc4C(=O)N23)cc(OC)c1OC` (centres undefined), the growth was 104% (inactive).
With `COc1cc2c3c(n(C4CCNCC4)c(=O)c2cc1OC)-c1cc2c(cc1C3=O)OCO2` the growth was -70.7% (active).
With `C[C@@H](O)[C@H]1C(=O)N2C(C(=O)O)=C(SC3CN[C@H](C(=O)N(C)C)C3)[C@H](C)[C@H]12` (some centres undefined) the growth was 96.2% (inactive).
`COc1cc2c3c(n([C@@H]4CCOC4)c(=O)c2cc1OC)-c1cc2c(cc1C3=O)OCO2` was tested, and the growth was 1.17% (active).
In the case of `CCOC(=O)c1sc2ncnc(Nc3ccc4c(cnn4C(=O)Nc4ccc(C)c(Cl)c4)c3)c2c1C`, the growth is reported as 102% (inactive).
With `CN1C(C(=O)Nc2ccccn2)=C(O)c2sc(Cl)cc2S1(=O)=O` the growth was 94.8% (inactive).
In the case of `CCCN1CN2C(=O)N3CN(CCC)CN4C(=S)N(C1)C2C34` (centres undefined), the growth is reported as 94.2% (inactive).
With `COc1ccc(-c2cc(-c3cc(OC)ccc3OC)nc(N)c2C#N)cc1` the growth was 64.7% (inactive).
`c1cncc(-c2csc(-c3c[nH]c4ccccc34)n2)c1` was tested, and the growth was 92.6% (inactive).
In the case of `c1cnc2[nH]cc(-c3nc(-c4ccsc4)cs3)c2c1`, the growth is reported as 101% (inactive).
In the case of `CCOC(=O)c1sc2ncnc(Nc3ccc4c(cnn4C(=O)Nc4ccccc4)c3)c2c1C`, the growth is reported as 98.3% (inactive).
With `CCCCCC(=O)O[C@]1(C(C)=O)CCC2C3CCC4=CC(=O)CC[C@]4(C)C3CC[C@@]21C` (some centres undefined) the growth was 13.1% (inactive).
`CCn1cc(CNc2ccc(C(=O)Nc3ccc4ccccc4c3)cc2)c(C)n1` was tested, and the growth was 64.2% (inactive).
For `O=c1[nH]c(=O)n(C2C[C@H](O)[C@@H](CO)O2)cc1C(F)(F)F` (some centres undefined), the growth was 92.5% (inactive).
